Drawing on PubChem BioAssay AID602163 (The Scripps Research Institute Molecular Screening Center, 2012), this text covers activation for 63 compounds.

Values joined by “and” are separate entries in the source; they are usually repeats but may differ in a detail not shown here. Equal values may be shown once. The campaign covered roughly 360,000 compounds. About 1,100 (0.31%) were called active. Rule as the data show it: active = activation above about 7.5%; inactive = the rest. The sample as a whole holds a higher share of actives than the screen did.

For the test, the system named is Methionine sulfoxide reductase A (Bos taurus). Briefly: activation of methionine sulfoxide reductase A – biochemical, absorbance, bovine, HTS, primary screen (AID 602163).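 Also: 0% = vehicle and 100% = reference activator.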 The note with it: purified bovine MsrA, absorbance read-out; at 10.6 µM; stronger effect = higher value.
On to `Nc1[nH]c(=S)nc2nc(-c3ccccc3)c(-c3ccccc3)nc12`, for which the activation was 4.05% (inactive).
The same measure for `CCCN(CC(=O)Nc1ccccc1C)C(=O)c1ccc2[nH]c3c(c2c1)CC(C)CC3` (stereo not drawn): 17.2% (active); for `Cc1ccc(C(=O)COC(=O)CCN2C(=O)C3C4CC(C(Br)C4Br)C3C2=O)cc1` (stereo not drawn): -3.01% (inactive); for `C[C@H](NC(=O)c1ccccc1Cl)C(=O)OCC(=O)N1CCN(c2ccccc2)CC1`: 1.01% (inactive).
In the case of `NC1=CC(=O)C(=O)c2cccnc21`, the activation is 15.2% (active).
To `Nc1cc(OC(=O)c2ccccc2Br)nn1S(=O)(=O)c1ccccc1` belongs -3.8% (inactive).
The same measure for `CC1CCC2CCCCC2N1C(=O)c1cc([N+](=O)[O-])cc([N+](=O)[O-])c1` (stereo not drawn): -1.47% (inactive); for `COc1ccc(C(CNC(=O)CSc2ccccc2)N2CCOCC2)cc1` (stereo not drawn): -2.38% (inactive).
To `c1ccc(CNCc2ccc(CNCc3ccccc3)cc2)cc1` belongs -4.45% (inactive).
In the case of `Cc1ccccc1NC(=O)c1nn(-c2ccc(F)c(F)c2)ccc1=O`, the activation was 0.66% (inactive).
Take `CN(C(=O)c1cccc(NC(=O)Cc2ccc(NC(=O)C3CCCN(C(=O)C4CCCC4)C3)cc2)c1)C1CCC1` (stereo not drawn): the activation was -1.96% (inactive).
With `Nc1ccc2[nH]c(=S)sc2c1`, the activation was 0.61% (inactive).
With `COc1cc(C)nc(N2CCCC(C(=O)NCC(C)C)C2)n1` (stereo not drawn), the activation is -8.78% (inactive).
To `CCOC(=O)C1CCN(C(=O)c2cccc(S(=O)(=O)N(CC)c3ccccc3)c2)CC1` belongs -8.63% (inactive); to `FC(F)(F)C1CCCN(c2nsc3ccccc23)C1` (stereo not drawn), 13% (active).
The same measure for `O=C(OCC(=O)N1CCN(c2ccccc2)CC1)c1ccc([N+](=O)[O-])s1`: 8.9% (active); for `CCCCNC(=O)C1(c2ccc(OC)cc2)CCOCC1`: 2.44% (inactive); for `Fc1ccccc1COc1ccccc1CNCc1ccncc1`: -0.5% (inactive).
To `O=C(COC(=O)c1n[nH]c2ccccc12)Nc1ccccc1Br` belongs -2.21% (inactive); to `COC(=O)c1scc(S(=O)(=O)C(C)(C)C)c1-n1cccc1`, -1.27% (inactive); to `O=C1CCC(C(=O)N2CCC(O)(c3ccccc3)CC2)CN1CCc1ccccc1` (stereo not drawn), -3.3% (inactive).
Turning to `Cn1nnnc1SCC(=O)Nc1cccc(S(=O)(=O)N2CCCCC2)c1`, the activation is -4.48% (inactive).
To `Cc1nccn1CCCNC(=O)CC1C(=O)NCCN1Cc1ccc(Cl)c(F)c1` (stereo not drawn) belongs -5.91% (inactive); to `CCn1c(SCC(=O)Nc2cc(C)ccc2C)nnc1-c1cnccn1`, -14% (inactive).
To `Cn1nnnc1SCC(=O)N1CCN(Cc2ccccc2)CC1` belongs 10.8% (active).
To `O=C(COC(=O)CSc1nnc(-c2ccc(Cl)cc2)o1)Nc1cc(Cl)cc(Cl)c1` belongs -3.64% (inactive); to `CN1CCN(Cc2c(C(=O)N3CCc4ccccc4C3)nc3ccc(Cl)cn23)CC1`, -13% (inactive); to `O=C(CC1(O)C(=O)N(CN2CCOCC2)c2ccccc21)c1ccccc1` (stereo not drawn), -7.26% (inactive).
Regarding `Cc1ccc(NC(=O)C2CC2c2ccccc2)cc1` (stereo not drawn), the activation is 1.6% (inactive).
The same measure for `COc1ccc(S(=O)(=O)N(C)C)cc1NC(=O)COC(=O)c1n[nH]c2ccccc12`: -0.9% (inactive); for `O=C(Cc1ccc(NC(=O)C2CCCN(C(=O)C3CCCCC3)C2)cc1)Nc1cccc(C(=O)N2CCCCC2)c1` (stereo not drawn): 8.7% (active).
To `C/C(Cc1ccccc1)=N\NC(=O)CNC(=O)c1ccc2c(c1)OCCO2` belongs -1.01% (inactive).
The same measure for `CCN(C(=O)Cc1nc(N)n[nH]1)C1(C(=O)Nc2ccccc2)CCCCC1`: -1.75% (inactive); for `Cc1cccc(NC(=O)Cn2c(=O)n(Cc3ccccc3)c(=O)c3c(C)c(C)sc32)c1`: -2.33% (inactive); for `NC(=O)c1cc(-c2cccnc2)nc2ccc(Br)cc12`: -2.46% (inactive).
For `CN1CCN(c2ccc(CNS(=O)(=O)c3cccc(F)c3)cc2)CC1`, the activation was -2.8% (inactive).
To `O=c1c2cc(Br)ccc2nc(-c2cccc(Cl)c2)n1O` belongs 8.68% (active); to `CCOC(=O)C1CCN(C(=O)C2CCN(S(=O)(=O)c3c(C)noc3C)CC2)CC1`, -0.14% (inactive).
To `CC1=NNC(=O)C1CCC(=O)N/N=C\c1ccc(Cl)c(Cl)c1` (stereo not drawn) belongs -2.03% (inactive); to `COc1ccccc1C(=O)Nc1ccc(OCC(=O)N2CCCCC2)cc1`, -2.88% (inactive).
To `NC(N)=Nc1nc2ccc(Br)cc2c(=O)[nH]1` belongs -1.23% (inactive).
Regarding `COCc1cccc(-c2csc(C(O)c3ccc(F)cc3)n2)c1` (stereo not drawn), the activation is -2.06% (inactive).
Consider `O=C(O)C#Cc1cccc2ccccc12`, for which the activation is -6.37% (inactive).
For the compound `CCCN(CC(=O)Nc1ccccc1C)C(=O)c1cc(=O)[nH]c2ccccc12`, the activation is -8.69% (inactive).
The same measure for `Cn1nnnc1SCC(=O)N1CCN(C(c2ccccc2)c2ccccc2)CC1`: -4.74% (inactive).
In the case of `O=C(O)C1CCCCC1C(=O)Nc1ccc(Cl)cc1` (stereo not drawn), the activation is 9.28% (active).
The same measure for `CCS(=O)(=O)c1ccc2c(c1)N(S(=O)(=O)c1ccccc1)CC(C(=O)O)O2` (stereo not drawn): -3.49% (inactive); for `CCOC(=O)c1cc(-c2sc(NC(=O)c3ccccc3)nc2C)n(CCO)n1`: -3.15% (inactive).
`CC(C)c1ccc(Nc2ncccc2C#N)cc1`: the activation was -0.47% (inactive).
To `CN(/C(=N/S(=O)(=O)c1cccs1)c1ccccc1)c1ccc(O)cc1` belongs -3.66% (inactive).
The same measure for `C/C=C/C(=O)OCC(=O)Nc1ccc(F)cc1Cl`: -7.53% (inactive); for `O=C(c1ccco1)N1CCN(Cc2cccc(C(F)(F)F)c2)CC1`: 7.76% (active).
For the compound `COc1ccc(C(=O)OCC(=O)c2ccc(Cl)s2)c(OC)c1OC`, the activation is -1.71% (inactive).
Regarding `Cc1ccc(NC(=O)c2cc([N+](=O)[O-])ccc2Cl)c(O)c1`, the activation was -10% (inactive).
The same measure for `CCOc1ccc(CCNC(=O)COC(=O)C2CCN(S(=O)(=O)c3ccccc3)CC2)cc1OCC`: -3.79% (inactive).
In the case of `CC[C@]1(O)C[C@@H]2CN(CCc3c([nH]c4ccccc34)[C@@](C(=O)OC)(c3cc4c(cc3OC)N(C)[C@H]3[C@@](O)(C(=O)OC)[C@H](OC(C)=O)[C@]5(CC)C=CCN6CC[C@]43[C@@H]65)C2)C1`, the activation was -0.23% (inactive).
To `CC1=NNC(=O)C1CCC(=O)N/N=C(\C)c1ccc(Cl)cc1` (stereo not drawn) belongs 19.6% (active); to `Cc1ccc(S(=O)(=O)N(CC(=O)NN=C2CCN(C)CC2)c2ccc(F)cc2)cc1`, -2.23% (inactive).
To `CC1(C)S[C@@H]2[C@H](NC(=O)COc3ccccc3)C(=O)N2C1C(=O)OCc1ccccc1` (stereo partly drawn) belongs 8.55% (active).
To `CC1(C)SC2C(NC(=O)COc3ccccc3)C(=O)N2C1C(=O)O` (stereo not drawn) belongs -2.47% (inactive) and -3.56% (inactive); to `c1ccc(CN=C2Nc3ccccc3CS2)nc1`, -3.81% (inactive).
Regarding `O=C(CCN1CCN(c2ccccc2)CC1)NNC(=S)Nc1ccccc1`, the activation is 12.7% (active).
The same measure for `COc1cc(C(=O)OCCCN2CCOCC2)cc(OC)c1OC`: -0.8% (inactive).
